Most compounds without a hit are left out; they make up all but 5.7% or so of the library.
A549 viability – counter-screen for Nrf2 inhibitors: cytotoxicity in A549 cells. A549 ARE-Fluc cells, CellTiter-Fluor viability, 18-24 h. Potency, µM (titrated, usually from 46 µM), for the others: top-dose activity change, negative = cytotoxicity, hits mostly inhibitors. 390,000 tested, 0.16% active. AID 504648; further: potency means the concentration at half of the fitted maximal effect
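A549 ARE_Fluc cells in 5% FBS OPTI-MEM were exposed to compounds in concentration-response for 18-24 h at 37 deg C. Viability was read by CellTiter-Fluor fluorescence (Ex 405/Em 525) after 30 min, before the luciferase read.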
PI4K2A inh – inhibitors of human PI4K2A. purified PI4K2A, ADP-Glo luminescence, 1 h; stronger effect = lower value. activity change, negative = inhibition, % at 76.9 µM. 420,000 tested, 0.13% active; in the data active means activity change below about -50%; inconclusive means mostly about -30% to -49%;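 further: -100% = wells without enzyme as full effect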
Target sequence (Q9BTU6 whole entry, looked up): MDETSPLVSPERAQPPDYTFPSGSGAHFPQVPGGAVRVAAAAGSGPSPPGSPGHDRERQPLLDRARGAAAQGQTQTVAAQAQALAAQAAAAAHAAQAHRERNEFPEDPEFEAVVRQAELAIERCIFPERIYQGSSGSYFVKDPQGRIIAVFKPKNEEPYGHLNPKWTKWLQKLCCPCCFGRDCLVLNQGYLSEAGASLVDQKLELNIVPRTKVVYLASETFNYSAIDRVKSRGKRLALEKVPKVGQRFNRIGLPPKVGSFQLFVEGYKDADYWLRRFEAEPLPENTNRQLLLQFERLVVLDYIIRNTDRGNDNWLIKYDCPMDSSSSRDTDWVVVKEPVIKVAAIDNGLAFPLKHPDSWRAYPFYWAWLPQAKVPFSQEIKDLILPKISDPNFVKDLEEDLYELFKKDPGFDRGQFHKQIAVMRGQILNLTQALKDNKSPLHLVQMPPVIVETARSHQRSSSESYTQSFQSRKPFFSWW
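In this quantitative HTS, ADP production by PI4K2A was quantified luminescently after 1 h at ambient temperature; 100 microM adenosine served as plate-quality control.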
KB-V1 MDR tox – KB-V1 MDR subline cytotoxicity. KB-V1 MDR cells viability, CellTiter-Glo, 72 h. Potency, µM (titrated, usually from 46.1 µM), usual class: cytotoxic. 400,000 tested, 3.4% active. AID 1347076; further: potency means the concentration at half of the fitted maximal effect; nearly all actives have a fitted effect of over 60% in size
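Following 72 h at 37 degrees C with compound, KB-V1 cell viability was read by CellTiter-Glo luminescence, medium being phenol-red-free DMEM plus 10% FBS; concentration-response parameters came from normalized, curve-fitted qHTS data.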
KB-3-1 cytotox – kills parental KB-3-1 adenocarcinoma cells | KB-3-1 viability, CellTiter-Glo ATP luminescence, 72 h | Potency, µM (titrated, usually from 46.1 µM), usual class: cytotoxic | 400,000 tested, 1.4% active | AID 1347075; further: potency means the concentration at half of the fitted maximal effect; nearly all actives have a fitted effect of over 60% in size
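Cytotoxicity in the drug-sensitive parental line KB-3-1 was scored as loss of CellTiter-Glo luminescence following 72 h incubation with compound. Values come from curve fitting of normalized concentration-response data.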
Nrf2 inh – inhibitors of Nrf2 signaling; 360,000 tested, 2.1% active; Potency, µM (doses to about 46 µM), inactives show at the highest dose activity change, negative = inhibition, actives largely listed as inhibitors; AID 504444; A549 ARE-Fluc reporter, luciferase luminescence, 18-24 h; further: potency means the concentration at half of the fitted maximal effect; nearly all actives have a fitted effect of over 60% in size
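In this cell-based qHTS, ARE-driven firefly luciferase in A549 cells reports Nrf2 activity; the luminescent signal after BugLite lysis is the measured value, with a prior CellTiter-Fluor read for cell health.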
Giardia killer – kills Giardia lamblia | Giardia lamblia trophozoite viability | activity change, % at 7.66 µM, hits read low | 340,000 tested, 0.15% active | AID 540267; in the data active means activity change below about -80%; inconclusive means between about -30% and that limit;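 further: parasites exposed to compound for two days anaerobically before the ATP read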
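Trophozoites 100 cells/well + cpd; 48 hrs, 37 deg C, anaerobic. ATPLite 1-Step added, 15-30 min RT, luminescence read (ATP-based viability).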
Numbers without * were called inactive; i = inactive; ? = inconclusive; · = not tested or not shown; [ ] = another dose, or the depositor's remark. Unless noted, the call rests on the fitted dose curve; in most records, active means well fitted curve in the direction sought with a large enough effect; inconclusive means small, poorly fitted or top-dose-only effect, or another doubt; inactive means no such curve, though single readings can be large; an effect the other way counts as inactive or inconclusive. Unless noted, on the % scale 0 is the no-effect control and ±100 the full control effect.

SMILES	A549 viability	PI4K2A inh	KB-V1 MDR tox	KB-3-1 cytotox	Nrf2 inh	Giardia killer
CC(C)[C@H](NC(=O)c1ccccc1)C(=O)OCC(=O)N1CCc2ccccc2C1	1%	-1	9.2µM*	i	9%	-3
COC1=C[C@H](C(=O)NCc2ccc(Br)cc2)C(C)C(c2ccccc2)CC1=O (some centres not stated)	·	-2	·	·	·	·
Cn1cc([N+](=O)[O-])c(C(=O)Nc2ccc(C(=O)N3CCCCC3)cc2)n1	-7%	-3	?	23µM*	3%	14
Oc1c(CN2CCN(c3ccccn3)CC2)cc(Cl)c2cccnc12	?	-24	5.2µM*	?	·	-13
O=C(Nc1nnc(-c2ccncc2)s1)NC12CC3CC(CC(C3)C1)C2	·	·	i	i	·	·
Cc1[nH]nc2nc(SCC(=O)NC3CCCCC3)n(-c3ccc(Br)cc3)c(=N)c12	?	0	i	?	18µM*	-5
COc1ccc(OC)c(C2CC(=O)c3c([nH]c(C(=O)OCc4ccc(C)cc4)c3C)C2)c1 (configuration not stated)	-3%	-4	·	·	-2%	·
C[C@H]1[C@H](NC(=O)c2cccc(Cl)c2)CC[C@@]23CCCN2C(=O)CCC[C@@H]13	·	-3	·	·	·	·
COc1ccc(C(=O)/C(C#N)=N/Nc2cccc([N+](=O)[O-])c2)cc1	?	-4	5.8µM*	?	23µM*	2
CCn1c(=O)n2n(c1=O)[C@]1(C=C(C)C2)CN(Cc2ccc(OC)cc2OC)C(NC(=O)c2ccccc2)=N1	·	-4	·	·	·	·
Cc1ccc(CN(Cc2ccco2)C(=S)NCC(=O)NCc2cccnc2)cc1	-10%	-18	?	i	7.3µM*	1
COCCn1c(=S)[nH]c2cc(C(=O)N3CCN(Cc4ccccc4)CC3)ccc2c1=O	0%	·	·	·	11%	4
CCCN(CCC)C(=O)CSc1nc2n[nH]c(C)c2c(=N)n1-c1ccc(OC)cc1	?	-4	?	?	18µM*	12
Cc1cccc(NC(=O)c2ccc(CN3CCc4ccccc4C3)cc2)c1C	-11%	2	?	?	?	-11
NC(=O)C(C(=O)/C=C/c1ccc(Cl)cc1)=C1SCCS1	?	1	6.5µM*	?	?	-9
O=C(CCN(CCO)Cc1ccccc1)Nc1ccc(Br)cc1	20%	-2	15µM*	i	15%	-2
CSc1cccc(NC(=S)N(CCCN2CCCC2)Cc2cccn2Cc2ccc(Cl)cc2)c1	?	2	18µM*	i	?	4
COc1cccc(/C=N/NC(=O)c2cc3cc([N+](=O)[O-])ccc3s2)c1O	?	2	?	?	15µM*	-19
O=C(CSc1nc(-c2cccs2)nc2cc(=O)[nH]n12)Nc1cccc(C(F)(F)F)c1	3%	-9	i	i	?	·
Cc1nnc(SCC(=O)Nc2sc3c(c2C#N)CCCC3)[nH]c1=O	0%	-12	i	i	·	11
O=S(=O)(CC1NCCc2ccccc21)NCCc1ccccc1 (configuration not stated)	·	3	·	·	·	·
COc1ccc(OC2CCN(S(=O)(=O)c3ccc(OC)c(OC)c3)CC2)cc1	-15%	-1	i	i	16µM*	4
Cc1[nH]n(-c2ccccc2)c(=O)c1/C=N/Nc1nncc(-c2ccccc2)n1	-20%	-14	?	7.3µM*	?	0
COC(=O)CSc1nnc(-c2n[nH]c3c2CCC3)n1N	·	5	·	·	·	·
FC(F)(F)c1nc(-c2ccncc2)ncc1-c1nnnn1-c1ccccc1	-2%	-6	21µM*	i	-5%	-1
SMILES	A549 viability	PI4K2A inh	KB-V1 MDR tox	KB-3-1 cytotox	Nrf2 inh	Giardia killer
Cc1cccc(OCC(=O)N2CCC(c3nc4ccccc4o3)CC2)c1C	1%	0	·	·	-1%	·
Cc1cc(C)cc(N(CCC#N)C(=O)COC(=O)CCc2c[nH]c3ccccc23)c1	-1%	-3	21µM*	i	5%	-14
CCn1c(/C=C/c2ccccc2)nc2ccccc21	20%[1.84 µM]	-2	?	i	?	?
COc1ccccc1C(=O)OCC(=O)Nc1ccc(N2CCCCC2)cc1	·	·	i	?	·	·
C[C@@H]1C[C@H]2[C@@H]3C[C@H](F)C4=CC(=O)C=C[C@]4(C)[C@@]3(Cl)[C@@H](O)C[C@]2(C)[C@H]1C(=O)COC(=O)C(C)(C)C	-5%	-1	i	i	0.0065µM*	2
Cc1ccc(S(=O)(=O)Nc2cc(Cl)c(O)c3ncccc23)cc1	-23%	?	?	?	21µM*	-7
Cc1nn(Cc2cccc(C(=O)NC(C)c3ccc(C(C)(C)C)cc3)c2)c(C)c1[N+](=O)[O-] (configuration not stated)	1%	-4	6.5µM*	?	·	15
CCc1cccc(NS(=O)(=O)c2ccc3c(c2)oc(=O)n3C)c1	2%	1	4.6µM*	?	?	6
CC(C)CNC(=O)c1cccc(NC(=O)CSc2ccccc2)c1	-1%	2	i	?	1%	5
Nc1ccc(C(Cc2ccnc3ccccc23)Cc2ccnc3ccccc23)cc1	·	·	i	?	·	·
O=C(COC(=O)c1ccccc1O)Nc1cccc2ccccc12	10%	2	i	i	15%	-12
Cc1cc(N2CCN(C)CC2)nc2ccc(NC(=O)c3ccc4c(c3)OCO4)cc12	?	3	i	7.3µM*	?	-7
COC(=O)[C@@]12C[C@@H](CC(=O)NCc3ccccc3)C(=O)N(Cc3ccccc3)C1=CCC(C)(C)C2	·	-5	21µM*	?	·	·
CC(=O)c1ccc(N2CCN(S(=O)(=O)c3csc(C(N)=O)c3)CC2)cc1	-3%	-6	?	i	-2%	6
O=C(NCCCc1ccccc1)OC1CC2CC1[C@H]1CCCCN1C2 (some centres not stated)	·	-1	·	·	·	·
CN(C)/C=N/c1nc2nccc(-c3ccc(F)cc3)n2n1	-1%	-3	i	i	-6%	11
Cc1ccc2nc(N3C(=O)CNC3=S)sc2c1	-1%	-4	?	?	?	-4
COc1cc(C#N)ccc1OCC(=O)Nc1ccc(C)c(S(=O)(=O)N2CCOCC2)c1	-2%	-7	8.2µM*	i	-29%	-8
Cn1cnnc1SC1c2cccc3cccc(c23)C1NS(=O)(=O)c1ccc(Cl)cc1 (configuration not stated)	1%	-5	12µM*	i	20%	4
CN(C)c1ccc(-c2nc3ncc(Cl)cc3[nH]2)cc1	·	-3	·	·	·	·
NC(=NCCc1c[nH]c2ccccc12)NS(=O)(=O)c1ccc2ccccc2c1	?	3	i	i	16µM*	-3
O=S(=O)(c1ccccc1)c1cnn(-c2ccccc2)c1-c1ccc(Cl)cc1	-12%	0	15µM*	?	?	-4
Cc1ccc(NC(=O)[C@@H]2CC(=O)O[C@@H]2c2ccccc2)cc1C	·	2	·	·	·	·
O=c1cc(N2CCCCC2)c(-c2ccccc2)nn1Cc1ccc(Cl)cc1	?	-3	?	?	?	0
CCOc1ccccc1NC(=O)c1nnn(CC(=O)Nc2ccc3c(c2)OCO3)c1N	4%	-19	?	?	-8%	-13
O=[N+]([O-])c1ccc2c(c1)C=C/C2=C\c1ccc(C=S)cc1	·	·	?	i	·	·
O=C(N[C@@H]1CC[C@H]2SC[C@H](C(=O)O)N2C1=O)OCC1c2ccccc2-c2ccccc21	·	-4	·	·	·	·
